Calls of active or inactive are those of the source.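 Rule for the calls: active = inhibition above 50% of the enzyme in parasite cell lysate; inactive = the rest.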

This assay can be described thus: PfM17LAP inhibitors in parasite extract, late-stage follow-up, cell lysate, fluorescence, Plasmodium falciparum lysate, powder samples (AID 492973). Particulars: P. falciparum cell lysate, H-Leu-NHMec fluorescence; at 5 µM; active compounds read high.
One may read the inhibition as the percentage by which the read-out fell short of the control. With `O=C(O)Cc1ccc(NC(=O)Nc2ccc(Br)cc2)cc1`, the inhibition is 41% (inactive). The same measure for `O=C(CSc1nc(O)cc(=O)n1-c1ccccc1)Nc1ccc2c3c(cccc13)CC2`: 22% (inactive).

As to `COc1cc(NC(=O)CSc2nc3c(C)ccc(C)c3cc2C)c(C(=O)O)cc1OC`, the inhibition was 74% (active). The same measure for `CCn1c2ccccc2c2cc(NC(=O)CSc3nccc(=O)[nH]3)ccc21`: 49% (inactive).

`Cc1cc(C(=O)COC(=O)c2ccc[nH]c2=O)c(C)n1-c1ccc(F)cc1`: the inhibition was 32% (inactive). The same measure for `COC(=O)c1c(NC(=O)[C@H]2CCCC[C@H]2C(=O)O)sc2c1CCCCC2`: 65% (active); for `COC(=O)c1c(NC(=O)[C@H]2CC=CC[C@H]2C(=O)O)sc(C)c1C`: 31% (inactive).

In the case of `CCc1ccc(NC(=O)[C@H]2CC=CC[C@H]2C(=O)O)cc1`, the inhibition is 22% (inactive). Regarding `S=c1nc(-c2ccccc2Br)[nH][nH]1`, the inhibition was 26% (inactive). Under `CCc1cc2cc(OC)ccc2nc1SCC(=O)Nc1cc(OC)c(OC)cc1C(=O)O` stands 68% (active); under `Cc1cc(C(=O)COC(=O)c2ccc[nH]c2=O)c(C)n1-c1ccccc1`, 36% (inactive); under `CCOC(=O)c1c(-c2ccc(C)cc2)csc1NC(=O)[C@H]1CC=CC[C@H]1C(=O)O`, 48% (inactive).

As for `COc1cc(NC(=O)CSc2nnc3c(C)cc4cc(C)cc(C)c4n23)c(C(=O)O)cc1OC`, the inhibition was 55% (active). The same measure for `O=C(Nc1ccc(Cl)cc1)Nc1cccc(C(=O)O)c1`: 65% (active); for `O=c1cc(-c2ccc(Cl)c(Cl)c2)[nH][nH]1`: 13% (inactive). `COc1ccc(NC(=O)CSc2nc(O)cc(=O)n2C)cc1`: the inhibition was 29% (inactive). The same measure for `CCc1cc2ccccc2nc1SCC(=O)Nc1cc(OC)c(OC)cc1C(=O)O`: 68% (active); for `CC(C)c1ccc(NC(=O)[C@H]2CCCC[C@H]2C(=O)O)cc1`: 27% (inactive); for `Cc1ccc(Nc2nnc(SC3CCOC3=O)s2)cc1` (stereo not given): 57% (active). Take `S=c1nc(-c2cccc(Cl)c2)[nH][nH]1`: the inhibition is 22% (inactive). Under `C=CCn1c(SCC(=O)Nc2cccc3ccccc23)nc(O)c(CC)c1=O` stands 31% (inactive); under `Cc1ccc(-c2c(C)sc(NC(=O)[C@@H]3C4CCC(O4)[C@@H]3C(=O)O)c2C(=O)OC(C)C)cc1` (stereo not given in full), 23% (inactive). For the compound `CCOC(=O)c1c(-c2cccc(C)c2)csc1NC(=O)[C@H]1CC=CC[C@H]1C(=O)O`, the inhibition was 26% (inactive). `COc1cc(NC(=O)CSc2nc3ccccc3cc2C)c(C(=O)O)cc1OC`: the inhibition is 67% (active). In the case of `COc1ccc(C(C)(C)C)cc1NC(=O)[C@H]1CC=CC[C@H]1C(=O)O`, the inhibition was 40% (inactive).

The values above are taken from PubChem BioAssay AID492973 (The Scripps Research Institute Molecular Screening Center, 2010).
